Only some compounds are listed: those with a hit (about 1.8% of all), similar ones and a draw of the others.
Fam108B inh: Fam108B inhibition, counter-screen for RBBP9 inhibitors. inhibition, % at 9.51 µM. AID 1947. recombinant Fam108B, FP-Rh probe fluorescence polarization. 300,000 tested, 0.33% active;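 active means inhibition above the screen mean inhibition plus 3 SD, computed separately per campaign, cut at about 18% in these data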;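 further: inhibitors lower polarization as less probe binds the enzyme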
PME-1 inh: blocks human protein phosphatase methylesterase 1; 320,000 tested, 0.53% active; recombinant PME-1, FP-Rh probe fluorescence polarization; Q9Y570; inhibition, % at 5.9 µM;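 active means inhibition above the campaign mean of all compounds plus 3 SD, cut at about 26% in these data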;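 further: competitive labeling of PME-1 active site by serine hydrolase directed probe; 0% = PME-1 with DMSO and 100% = wells lacking PME-1 enzyme; inhibitors block probe labeling so polarization falls and inhibition rises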
LYPLA2 counter: LYPLA2 (human) inhibition in PME1 counter-screen; O95372; recombinant LYPLA2, FP-Rh probe fluorescence polarization; inhibition, % at 5.9 µM; 320,000 tested, 0.38% active;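 active means inhibition above the screen-wide mean plus 3 SD, limit set per campaign, cut at about 26% in these data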;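 further: 0% = LYPLA2 with DMSO and 100% = wells lacking LYPLA2 enzyme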
GSTO1 counter: blocks human GSTO1 in RBBP9 counter-screen; P78417; 300,000 tested, 1.1% active; inhibition, % at 5.96 µM; recombinant GSTO1, activity-based probe fluorescence polarization; AID 1974;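 active means inhibition above the campaign mean inhibition plus 3 SD, cut at about 35% in these data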;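 further: 0% = GSTO1-1 with DMSO and 100% = wells lacking GSTO1-1 enzyme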
Target sequence (P78417 whole entry, looked up): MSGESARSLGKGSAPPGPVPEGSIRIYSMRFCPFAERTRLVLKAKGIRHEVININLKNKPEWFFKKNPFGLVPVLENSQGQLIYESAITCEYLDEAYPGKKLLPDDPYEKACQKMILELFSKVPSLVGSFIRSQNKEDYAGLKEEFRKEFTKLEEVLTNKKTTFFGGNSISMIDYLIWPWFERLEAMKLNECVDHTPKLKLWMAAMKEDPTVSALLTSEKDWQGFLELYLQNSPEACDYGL
PAD4 inh: inhibitors of human PAD4; recombinant PAD4, RCA probe fluorescence polarization; inhibition, % at 6.36 µM; 330,000 tested, 0.41% active; AID 485272;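 active means percent inhibition above a cutoff equal to the mean of all tested compounds plus 3 SD, cut at about 15% in these data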;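 further: 0% = PAD4 with RCA probe and DMSO and 100% = probe without PAD4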
LYPLA1 inh: counter-screen for PME1 inhibitors: inhibitors of human LYPLA1; recombinant LYPLA1, FP-Rh probe fluorescence polarization; inhibition, % at 5.9 µM; AID 2174; O75608; 320,000 tested, 0.16% active;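 active means inhibition above the mean of all tested compounds plus 3 SD, set per campaign, cut at about 14% in these data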;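 further: inhibitors block serine hydrolase probe labeling of LYPLA1 so polarization falls; 0% = enzyme with DMSO and 100% = wells lacking LYPLA1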
Target sequence (O75608 whole entry, looked up): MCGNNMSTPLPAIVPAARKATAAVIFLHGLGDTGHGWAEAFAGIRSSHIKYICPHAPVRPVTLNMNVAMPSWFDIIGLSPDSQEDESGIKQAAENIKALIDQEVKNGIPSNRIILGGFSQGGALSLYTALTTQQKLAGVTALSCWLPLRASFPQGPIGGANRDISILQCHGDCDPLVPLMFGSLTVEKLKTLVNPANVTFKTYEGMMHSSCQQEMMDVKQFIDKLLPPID
LYPLA2 confirm: LYPLA2 (human) inhibition, confirmation counter-screen | shares compounds with LYPLA2 counter | recombinant LYPLA2, FP-Rh probe fluorescence polarization | inhibition, % at 5.9 µM | 1,100 tested, 72% active;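 active means mean inhibition across replicates above the hit cutoff set in the primary screen, cut at about 26% in these data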;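 further: blocked labeling of the enzyme by serine hydrolase FP-Rh probe lowers polarization; 0% = enzyme with DMSO and 100% = wells lacking LYPLA2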
LYPLA2 gel ABPP: LYPLA2 (human) inhibition, late stage results. inhibition, % at 20 µM. 150 tested, 30% active. AID 652029. rhLYPLA2 in mouse brain proteome, gel ABPP FP-Rh. shares compounds with LYPLA2 counter;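 active means inhibition of LYPLA2 enzyme probe labeling above about 50%, limit read from the data; inactive means inhibition below that limit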;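 further: loss of FP-Rh probe labeling of the LYPLA2 gel band measured as band density; 0% = DMSO only control band and 100% = blank gel background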
An asterisk follows results filed as active; nt = no result shown.

SMILES | Fam108B inh | PME-1 inh | LYPLA2 counter | GSTO1 counter | PAD4 inh | LYPLA1 inh | LYPLA2 confirm | LYPLA2 gel ABPP
O=C(Nc1ccc(S(=O)(=O)C(F)F)cc1)c1cccc(S(=O)(=O)N2CCOCC2)c1 | 1 | -3 | 35* | -1 | 1 | -6 | 38* | nt
O=C(NCCS(=O)(=O)N1CCN(c2cccc(Cl)c2)CC1)c1ccc2c(c1)OCO2 | 2 | -2 | 47* | -5 | 2 | -1 | 56* | 20
CC(=O)Nc1nc2cc3c(cc2s1)OCO3 | 1 | 1 | 2 | -6 | 2 | 0 | nt | nt
O=C(c1ccc2nsnc2c1)N1CCN(c2ccc([N+](=O)[O-])cc2)CC1 | 2 | 11 | 27* | 3 | -6 | 6 | 22 | nt
CCOC(=O)C1=C(N)OC2=C(C(=O)CC(C)(C)C2)C1c1cccs1 (stereo not given) | 5 | 9 | 6 | 13 | 0 | 2 | nt | nt
Cc1ccc(C(=O)Nc2nc(-c3ccccn3)cs2)s1 | nt | -4 | -7 | nt | 2 | -3 | nt | nt
CC(C)(C)OC(=O)NOCC(=O)N(Cc1ccccc1)CC(O)COc1ccccc1 (stereo not given) | 0 | 2 | -2 | -6 | -4 | 0 | nt | nt
CN(Cc1nc(-c2ccncc2)no1)S(=O)(=O)c1ccc(Cl)cc1 | 2 | -1 | 28* | -2 | 0 | 2 | 30* | nt
O=C(CN1CCN(C(=O)CNC(=O)c2ccc(N3CCCC3=O)cc2)CC1)Nc1ccccc1Cl | nt | -1 | 50* | nt | 1 | 3 | 46* | nt
O=[N+]([O-])c1cc(Cl)ccc1Oc1ccc(-c2nnco2)cc1 | -4 | 12 | 27* | -3 | -2 | 7 | 28* | nt
O=C1CCCN1CCCNc1ncnc2c1cnn2-c1ccc(Cl)cc1 | -5 | -9 | 30* | 0 | 0 | 4 | 29* | nt
CCOC(=O)C1=C(C)N=c2s/c(=C\c3ccc(OCC(=O)O)cc3)c(=O)n2C1c1ccccc1OC (stereo not given) | -5 | -7 | -12 | -7 | 5 | -9 | nt | nt
CC/C(C)=C1\SC(N2CCN(c3cccc(C(F)(F)F)c3)CC2)=NC1=O | 1 | -5 | 33* | -6 | -2 | 3 | 31* | nt
O=C(O)c1cccc(N2C(=O)c3ccc(Oc4ccc(Cl)cc4)cc3C2=O)c1 | -2 | 1 | 53* | -2 | -1 | -3 | 68* | 55*
CCN1CCN(CC(=O)Nc2cc(S(=O)(=O)N3CCCCC3)ccc2Cl)CC1 | nt | nt | nt | nt | -5 | nt | nt | nt
CNC(=S)Nc1ccc(N2CCN(c3ccc(C(F)(F)F)cn3)CC2)nc1 | 1 | 2 | 54* | -6 | -3 | 8 | 65* | 19
Cc1ccccc1SCC(=O)N1CCN(c2ccc(C(F)(F)F)cn2)CC1 | -7 | 1 | 28* | 5 | 8 | -3 | 36* | nt
COc1ccc(C2C3=C(CC(C)(C)CC3=O)Nc3c2c(=O)[nH]c(=O)n3Cc2ccccc2)cc1OC (stereo not given) | 1 | -4 | -1 | -7 | -5 | -6 | nt | nt
O=C(NNc1ccccc1[N+](=O)[O-])Nc1ccc(Cl)c(Cl)c1 | -13 | -5 | 49* | -5 | -5 | -10 | 44* | nt
O=C(NC(C1CC1)C1CC1)C1CCC(=O)N(CCCN2CCCC2=O)C1 (stereo not given) | 4 | -7 | 12 | 0 | 2 | 5 | nt | nt
CN(Cc1nc(-c2ccccn2)no1)S(=O)(=O)c1ccc(Br)cc1 | -2 | -2 | 37* | -9 | -4 | 1 | 35* | nt
O=C1NC2(CCCCC2)C(=O)N1Cc1ccc([N+](=O)[O-])cc1 | 0 | 0 | -5 | 5 | 1 | -1 | nt | nt
CC(=O)C1=C(O)C(=O)N(CCCCCC(=O)O)C1c1ccc(N(C)C)cc1 (stereo not given) | -3 | -5 | 0 | -6 | -17 | -3 | nt | nt
CCN1C(=O)S/C(=C/c2ccc(Oc3ccc([N+](=O)[O-])cn3)c(OC)c2)C1=O | -5 | -2 | 32* | 1 | -5 | 4 | 41* | nt
